Bioassay records (PubChem)
Compounds with a hit are over-represented: about 2.4% of the library has one in this group of screens.
S2 tox = viability counter-screen for ATXN expression inhibitors. S2 cells (HEK-293 line with an ATXN2-luciferase reporter) viability, CellTiter-Fluor protease fluorescence, 24 h. Potency, µM (top dose mostly 56.7 µM), most hits filed as cytotoxic. 400,000 compounds, 0.49% hits. AID 651635; further: nearly all actives have a fitted effect of over 40% in size
Anesthetic bind = binds horse apoferritin like a general anesthetic; apoferritin/1-aminoanthracene competitive binding, fluorescence; 350,000 compounds, 0.074% hits; AID 485281; Potency, µM (highest dose often 77.5 µM), for inactives: at the top dose activity change, negative = displacement, most hits filed as inhibitors; further: on the % scale 0 is the no-effect control and ±100 the full control effect; nearly all actives have a fitted effect of over 20% in size
Target sequence (P02791 2-175 limits assumed): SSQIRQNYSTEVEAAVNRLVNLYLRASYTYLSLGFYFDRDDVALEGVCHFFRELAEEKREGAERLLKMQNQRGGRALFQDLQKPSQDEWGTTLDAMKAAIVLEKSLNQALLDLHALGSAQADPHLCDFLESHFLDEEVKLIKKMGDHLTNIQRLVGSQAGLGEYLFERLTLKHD
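In PBS, apoferritin at 10 uM is loaded with 1-AMA from a 50% saturated solution. After 10 min of compound exposure at ambient temperature, reduced 535 nm fluorescence indicates probe displacement.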
TGFb inhibitor = blocks TGF-b signaling | HepG2 CAGA-GFP TGF-b/SMAD3 reporter, GFP fluorescence, 18 h; TGF-beta stimulated, 500 pg/mL final | 410,000 compounds, 1.2% hits | Potency, µM (doses to about 46.1 µM), for inactives: at the highest dose activity, negative = inhibition, hits mostly inhibitors; further: on the % scale 0 is the no-effect control and ±100 the full control effect; nearly all actives have a fitted effect of over 65% in size
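HEPG2 CAGA-GFP reporter cells (1000/well, DMEM with 1% FBS) received compounds, then recombinant TGF-beta at 500 pg/mL final for 18 hours at 37 degrees C. Per-cell GFP summed per well was normalised to unstimulated and stimulated DMSO controls before curve fitting.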
HepG2 tox = HepG2 cytotoxicity, counter-screen for TGF-b inhibitors | HepG2 CAGA-GFP viability, ATP luminescence, 18 h | Potency, µM (highest dose often 46.1 µM), without a hit: at the highest dose activity change, negative = cytotoxicity, hits mostly cytotoxic | 410,000 compounds, 0.76% hits
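HepG2 CAGA-GFP cells (1000/well, DMEM with 1% FBS) received compound, then TGF-beta at 500 pg/mL final, and were incubated 18 hours at 37 degrees C. Viability was read by CellTiter-Glo luminescence. Media-only wells were set as complete cell-killing and DMSO as no toxicity.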
ATXN2 expr inh = reduces ATXN2 reporter expression in HEK-293 cells; HEK-293 ATXN2-luciferase reporter, luminescence, 24 h; Potency, µM (series often up to 57 µM), inactives show at the top dose activity change, negative = inhibition, most hits filed as inhibitors; 360,000 compounds, 0.72% hits; AID 1745845; further: on the % scale 0 is the no-effect control and ±100 the full control effect; nearly all actives have a fitted effect of over 55% in size
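ATXN2-luciferase reporter cells (luciferase flanked by upstream and downstream ATXN2 gene portions) were treated 24 h at 37 °C with compounds at up to 57 uM. SteadyGlo luminescence gave expression; GF-AFC fluorescence gave viability.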
Starred values were filed as active, the others as inactive; i = inactive; ? = inconclusive; / = not tested or not shown; ! = not active in a repeat; [ ] = dose if it differs, or a comment. The call rests on the fitted dose curve; in most records, active means well fitted curve in the direction sought with a large enough effect; inconclusive means small, poorly fitted or top-dose-only effect, or another doubt; inactive means no such curve, though single readings can be large; an effect the other way counts as inactive or inconclusive. Potency means the concentration at half of the fitted maximal effect.

SMILES	S2 tox	Anesthetic bind	TGFb inhibitor	HepG2 tox	ATXN2 expr inh
Clc1cccc(Nc2nc(-c3cccnc3)cs2)c1	i	-12%	?	-42%	20%
Brc1ccc2nc(-c3ccco3)c(CC3CCCCC3)n2c1	i	/	11µM*	-31%	-5%
C[C@@H]1CN([C@@H](C)CO)C(=O)c2cc(NC(=O)Nc3ccc(F)cc3)ccc2O[C@@H]1CN(C)Cc1ccc(Oc2ccccc2)cc1	25µM*	/	?	16µM*	0%
Cc1ccc(NC(=O)CN2C(=O)NC(Cc3c[nH]c4ccccc34)C2=O)cc1S(=O)(=O)N1CCCCC1 (stereo not drawn)	?	-16%	10µM*	-7%	-24%
CCc1ccc(OCC(=O)NC(NC(=S)Nc2ccc(C)cc2C)C(Cl)(Cl)Cl)cc1 (stereo not drawn)	?	-7%	11µM*	11µM*	?
CCCCOc1cccc(-c2cc(C(=O)NNC(=S)NCC)c3ccccc3n2)c1	?	?	?	-42%	-16%
Nc1c(Cl)ncnc1N/N=C/c1ccc2ccccc2n1	10µM*	-18%	4.5µM*	-20%	7.9µM*
Cc1ccc([C@H]2C[C@H](O)[C@@H](n3cc(COC(=O)c4ccccc4)nn3)CN2C(=O)c2cccs2)cc1	i	/	-1%	-39%	6%
Cn1cc(CN(C(=O)Nc2ccc(Cl)c(Cl)c2)C2CCCCC2)c2ccccc21	i	-13%	-5%	-5%	14%
O=C(O)c1cc(N/N=C/c2ccc3c(c2)OCCO3)ccc1Cl	i	-4%	-10%	-12%	4.5µM*
COc1ccccc1-c1cccc([C@@H]2C[C@H]3[C@H](CON3C)CN2Cc2ccccc2)c1	?	/	?	-21%	-17%
CCOC(=O)CSc1nc2cc(OC)c(OC)cc2cc1C#N	/	/	6%	4%	/
CCC1C/C(=C\c2cccnc2)C(=O)/C(=C/c2cccnc2)C1 (stereo not drawn)	/	-5%	4µM*	10µM*	14µM*
COc1ccc(N(C(=O)CCl)C(C(=O)NCCc2ccccc2)c2cccs2)cc1 (stereo not drawn)	13µM*	-12%	?	16µM*	28µM*
CCOc1ccc(-c2nnc(N3CCCCC3)c3ccccc23)cc1	28µM*	-16%	-1%	-28%	?
Cc1cc(C)nc(S[C@H]2C[C@@H](C(=O)N3CCN(c4ccccc4F)CC3)N(Cc3ccccc3C(F)(F)F)C2)n1	i	/	/	/	/
CSc1ccc(NC(=O)C2(C)CCN2C(=O)c2ccccc2CCc2ccccc2)cc1 (stereo not drawn)	i	/	8%	5%	-11%
CCOC(=O)[C@H](CCc1ccccc1)N[C@@H](C)C(=O)N1CCCC1C(=O)O (stereo partly drawn)	/	/	/	/	-6%
CC(C)(C)OC(=O)N1CCC(c2c(C(=O)NCCN3CCC(Cc4ccccc4)CC3)cnn2-c2cccc(Cl)c2)CC1	/	0%	?	7.1µM*	/
O=C(O)c1ccccc1-c1c2cc(I)c(=O)c(I)c-2oc2c(I)c(O)c(I)cc12	4.5µM*	-7%	31%	-13%	-24%
O=C(C[n+]1ccccc1)c1ccc(-c2ccccc2)cc1	i	-10%	-17%	-11%	?
COc1ccc(NC(=O)CSCC(=O)NC2(C)CCS(=O)(=O)C2)cc1 (stereo not drawn)	i	0%	8%	-2%	8%
CCCCC/C=C/C1=CC(=O)C[C@H](c2ccc(OC)c(OC)c2)C1	?	/	?	-18%	22µM*
CC(=O)Oc1ccc(OC(C)=O)c(SCCCCCN2CCOCC2)c1	?	-9%	16µM*	-81%	?
COc1ccc([C@H]2/C=C\CN(C(=O)C3CCCC3)[C@@H](C)C(=O)N2Cc2ccc(F)cc2)cc1	20µM*	/	-10%	-12%	?
SMILES	S2 tox	Anesthetic bind	TGFb inhibitor	HepG2 tox	ATXN2 expr inh
Cc1ccc(C)c(N2CCN(C(=O)c3cc4c(C)nc5ccccc5c4o3)CC2)c1	?	-18%	?	-121%	/
COc1ccc(C(=O)Nc2ccc(NS(=O)(=O)c3ccccc3)cc2)cc1OC	?	-4%	4%	2%	-23%
N#CCCC(CCC#N)C1=NCCc2ccccc21	i	7%	3%	1%	-24%
COc1ccc(OC)c2c(C)ccnc12	/	/	7.9µM*	13µM*	/
CCCc1ccc(-c2c(C)sc(N)c2C#N)cc1	?	35µM*	?	-73%	-16%
Cc1cc(C)c(NC(=O)CSC2=Nc3ccccc3C3=NC(CC(=O)NCc4cccs4)C(=O)N23)c(C)c1 (stereo not drawn)	?	-19%	-29%	-2%	10%
COc1cccc(NC(=O)/C(C#N)=C\c2cn(Cc3ccc(Cl)cc3)c3ccccc23)c1	i	42%	11µM*	-11%	7%
Cn1nnnc1Sc1ncnc2scc(-c3ccccc3C(F)(F)F)c12	?	/	?	-16%	?
N#C/C(=C(/O)COC(=O)c1ccc2c(c1)OCCO2)c1nc2ccccc2[nH]1	?	?	-6%	16µM*	9%
CN(CCCNC(=O)c1cc2c(Cl)nc3ccccc3c2s1)Cc1ccccc1	?	?	?	16µM*!	?
COc1ccc(C(CNC(=O)c2ccc(-c3ccccc3Cl)o2)N2CCCC2)cc1 (stereo not drawn)	/	/	?	11µM*	/
CSc1ccc2c(c1)[C@H](N1CCN(C)CC1)Cc1ccccc1S2	i	-3%[29.3 µM]	/	/	/
Cc1ccc(-c2csc(-c3c[nH]c4ccccc34)n2)c(C)c1	i	-4%	?	20µM*	24%
O=C(CCN1CCN(C(=O)OCc2cc(Cl)cc(Cl)c2)CC1)c1ccc2[nH]c(=O)oc2c1	/	/	/	/	6%
Cc1ccc(-c2nnc(Nc3ccc(Cl)c(Cl)c3)c3ccccc23)cc1S(=O)(=O)NCCO	?	32%	11µM*	-29%	?
O[C@@H]1COC2[C@@H](O)CO[C@@H]21 (stereo partly drawn)	/	5%	/	/	/
CCOc1ccccc1NC(=O)CSc1ncc(S(=O)(=O)c2ccc(C)c(C)c2)c(N)n1	i	2%	8.9µM*	-21%	2%
Oc1c(C(Nc2cccc(C(F)(F)F)c2)c2cccnc2)ccc2cccnc12 (stereo not drawn)	i	?	?	-53%	?
CN(C)c1ccc(C=c2c3ccccc3n3c2c2c([n+]3C)CCCC2)cc1	22µM*	/	2.5µM*	-51%	8.9µM*
